The results in this text go back to PubChem BioAssay (EPA / NIEHS).

Each structure is given as a SMILES string. Records with an inconclusive call do not appear. Calls of active or inactive are those of the source. How the source made its calls, unless noted: active means hit-call score of the fitted dose curve at least 0.9, where 1 is the maximum; inconclusive means response in the unintended direction; inactive means score below 0.9.

A short description of the first assay: ATG_M_32_XSP2: Attagene TRANS-FACTORIAL Multi-Species (XSP2) HepG2 Assay for M19 Transcription Factor (Internal Marker) (AID 2283826). In short, it runs like this: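 Read-out: reporter mRNA quantified by RT-PCR, FAM labeling, HpaI digestion and capillary electrophoresis, 24 h after dosing transfected HepG2 cells. Medium carried 3 nM 6-alpha-fluorotestosterone plus 1.5 nM norgestrel; gain of signal fitted against DMSO.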
For the molecule `CCC(C)(C)C1CCC(O)CC1` (stereo unspecified), the result was inactive.

As for `Cc1oc(-c2ccccc2)nc1CCOc1ccc(C[C@H](Nc2ccccc2C(=O)c2ccccc2)C(=O)O)cc1`, the molecule was classed as inactive.

For `Cc1c(C)c2c(c(C)c1O)CCC(C)(COc1ccc(CC3SC(=O)NC3=O)cc1)O2` (stereo unspecified), the outcome was inactive.

A further assay is described as follows: CCTE_Harrill_HTTr_Apoptosis_PRF_DMEM_12hr: (Pilot) CCTE's 12-hour Apoptosis Assessment for the High-Throughput Transcriptomics (HTTr) Platform, in MCF-7 cells cultured in phenol red-free DMEM + 10% charcoal-stripped fetal bovine serum, Harrill Lab (AID 2283985; active means hit-call score of the fitted dose curve at least 0.9, where 1 is the maximum; inactive means score below 0.9). The method in brief:
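MCF-7 cells in phenol red-free DMEM with 10% charcoal-stripped FBS, eight-point dilution series, 12 h exposure. Caspase-3/7 activation imaged by high content imaging with CellEvent Green reagent; bidirectional fit vs DMSO.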
For the molecule `Cc1oc(-c2ccccc2)nc1CCOc1ccc(C[C@H](Nc2ccccc2C(=O)c2ccccc2)C(=O)O)cc1`, the outcome was inactive.

As for `CC(C)C(=O)Nc1ccc([N+](=O)[O-])c(C(F)(F)F)c1`, the result was inactive.

Turning to `Cc1c(C)c2c(c(C)c1O)CCC(C)(COc1ccc(CC3SC(=O)NC3=O)cc1)O2` (stereo unspecified), the result was inactive.
